Many of the other results were omitted from the sample, so hits are more common in it than they were.
Pf Dd2 inh – Plasmodium falciparum Dd2 growth inhibition | P. falciparum Dd2 growth, SYBR Green, 72 h | hit rate 4.3% among 120,000 | Potency, µM (series often up to 28.9 µM), for inactives: at the highest dose activity, negative = inhibition, usual class: inhibitors; active = well fitted inhibition curve with a large enough effect;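 also: plate controls were DMSO vehicle for no effect and reference drug for full effect; nearly all actives have a fitted effect of over 65% in size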
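Infected erythrocytes (Dd2, 0.3% parasitemia, 2.5% hematocrit final) are added to compound in RPMI-1640/Albumax II medium, grown 72 h at 37C in low oxygen, then lysed with saponin/Triton-X containing SYBR Green and read by fluorescence.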
Active calls of the source: *; i = inactive; ! = not active in a repeat; [ ] = another dose, or the depositor's remark. Potency is read from the fitted curve at half-maximal effect.

SMILES | Pf Dd2 inh
CCc1ccc(NC(=O)Cn2c(-c3cnccn3)nc(C)c(C)c2=O)cc1 | i
CCOc1ccc(NC(=O)c2cnc(Nc3ccccc3OC)c3ccccc23)cc1 | i
Cc1ccc(C(=O)Nc2cccc(O)c2)cc1S(=O)(=O)N1CCCCCC1 | -24.2%
CNC(=O)c1cc(-c2ccc(OC)nc2)cc2c1OCCN2Cc1cccnc1 | i
COc1ccc(C2Cn3cnc(C(=O)N4CCC(C(=O)Nc5ccc(C)cc5C)CC4)c3CO2)cc1 (configuration not stated) | -9.4%
COc1cc(C)ccc1OCc1cc(C(=O)N(C)Cc2ncccc2C)no1 | -23.9%
Cn1ccc2c(C(=O)NCCc3cnc[nH]3)nc(-c3cccc(CO)c3)cc21 | i
Cc1ccc(CN2C(=O)NC3(CCCN(C(=O)c4ccc5c(c4)OCO5)C3)C2=O)cc1 (configuration not stated) | 16.0%
CNC(=O)C1CCc2ncc(-c3ccsc3)n2C1 (configuration not stated) | 3.2%
O=C(Nc1cccc(OC(F)(F)F)c1)C1(CCO)CCN(c2ncccn2)C1 (configuration not stated) | -16.4%
O=C1Cc2c(-c3ccc4c(c3)OCO4)n[nH]c2CN1Cc1ccccc1 | -17.3%[44.1 µM]
CCCc1noc(-c2cn(C3CCN(C(=O)c4ccoc4)CC3)nn2)n1 | i
O=C(Nc1ccc(-c2nnc3n2CCCC3)cc1)C1CCCCC1 | -27.4%
O=C(c1ccc(-c2ccc(N3CCCCCC3)nc2)cc1)N1CCCC1 | -10.0%
COc1ccc(C(=O)N[C@@H]2CCC[C@@H]2C(=O)NCc2ccc(C)cc2)cn1 | -4.6%
CCN(Cc1ccncc1)Cc1cn(-c2ccccc2)nn1 | -15.0%
O=C(NCCN1CCOC1=O)c1cn(CCC2CCCCN2)nn1 (configuration not stated) | 7.2%
COC[C@H]1C[C@@H](NC(=O)c2ccccc2)[C@H](O)[C@@H]1O | 17.6%[44.1 µM]
N#Cc1cccc(CN[C@@H]2CO[C@H](CNC(=O)c3ccncc3)[C@H]2O)c1 | -10.3%[44.1 µM]
NC(=O)[C@@H]1CCCN1CC[C@H]1CN(C(=O)NC2CCCCC2)CC[C@H]1CC(=O)O | 29.0%[44.1 µM]
CS(=O)(=O)c1ccc(OCC2(CNS(=O)(=O)c3ccc(F)cc3)C[C@@H](O)[C@@H](O)C2)cc1 (some centres not stated) | 12.8%
COc1cccc(CNC(=O)[C@@H]2C[C@@H](O)CN2C2CCN(C(=O)Cc3ccc(Cl)cc3)CC2)c1 | 12.6µM*
COc1nccc(N2CCC(CC(=O)N3CCN(CCC#N)CC3)CC2)n1 | -14.4%
CNC(=O)Nc1ccc(C)n(CC(=O)NCc2cccc(C)c2)c1=O | -4.5%
CCn1ncnc1C1CC(=O)Nc2cc(OC)c(NS(C)(=O)=O)cc21 (configuration not stated) | -3.9%
SMILES | Pf Dd2 inh
CCOc1ccc(NC(=O)c2cnn3c2NC(c2ccccc2)=CC3c2cccc(OC)c2OC)cc1 (configuration not stated) | 2.51µM*
COc1ccc(-c2ncc3c(n2)OCCN(Cc2ccccc2)C3=O)cc1 | 1.26µM*
C[S+](=O)([O-])N1CCC2(CC(=O)Nc3ccccc3N2)C1 (configuration not stated) | 13.4%
CC(C)NC(=O)C1=NOC2CN(C(=O)C3CC3)CC12 (configuration not stated) | 10.6%[44.1 µM]
O=C(Cc1cccc(Cl)c1)N1CCCC(c2nn(-c3cccc(Cl)c3)c(=O)[nH]2)C1 (configuration not stated) | 10µM*
Cc1ccc2c(c1)c(=O)c(C(=O)c1ccc3c(c1)OCO3)cn2Cc1ccc(Cl)cc1 | 12.6µM*
Cc1cccc(C(=O)NCc2nnc3cc(-c4nc(C(C)C)no4)ccn23)c1 | 10µM*
O=S(=O)(N[C@H]1[C@H](O)[C@H](O)C[C@@H]1C1CCCCC1)c1ccccc1 | -22.1%[44.1 µM]
O=C(Nc1cccc(-c2nnc3n2CCCC3)c1)c1ccccn1 | i
COc1ncccc1-c1cnc2[nH]cc(CC(=O)Nc3ccccc3)c2c1 | i
O=[S+]1([O-])NCC2(CCN(CC3CCOCC3)C2)Oc2ncccc21 (configuration not stated) | 12.9%
COc1ccc(CN2CCC3(C2)C(=NC2CCCCC2)NC(=O)N3c2cccc(OC)c2)cc1 (configuration not stated) | 2.82µM*
C#CCNC(=O)c1nc(-c2ccsc2)c2cnccn12 | -11.1%[44.1 µM]
CC(=O)c1ccc(NC(=O)CC2Nc3cc(C)c(C)cc3NC2=O)cc1 (configuration not stated) | 5.01µM*
COCc1nncn1C1CCN(S(=O)(=O)c2ccccc2C(F)(F)F)CC1 | 16.6%
COCCOc1cc(C)c2c(c1C)C[C@H](C(C)C(=O)NC(C)(C)C)CC2 (some centres not stated) | -4.9%[44.1 µM]
COc1cccc(C2C(C(=O)Nc3ccc(C)cc3C)=C(C)Nc3nc4ccccc4n32)c1OC (configuration not stated) | -11.7%
Cc1ccc(C(=O)N2CCC(N3CCCCCC3=O)CC2)cc1 | -8.5%[44.1 µM]
CN(C)C(=O)c1ccnc(-c2nnc3ccc(NCCN4CCOCC4)nn23)c1 | 43.7%[44.1 µM]
O=C1CCCN1CC(=O)N1CCCC(Nc2ccccc2)C1 (configuration not stated) | -11.9%
Cc1cn(C)c(CC(=O)N2CCN(c3cccc(Cl)c3)CC2)c1C(=O)O | 2.4%
CC(C)(C)OC(=O)N1CCC(NC(=O)c2nc(-c3ccccc3)c3ccccn23)CC1 | -7.7%
CCC(C)NC(=O)c1ccc2c(c1)CC(=O)N2C (configuration not stated) | -6.6%
CC(=O)Nc1cccc(-c2ccnc(-c3nnc(C)n3C(C)C)c2)c1 | i
CN1CCN(Cc2nc(C3(O)CCN(C4COC4)CC3)cs2)CC1 | -0.5%[44.1 µM]
SMILES | Pf Dd2 inh
O=C(Cn1cccc1-c1nc(-c2ccc3c(c2)OCO3)no1)NCc1ccc(Cl)cc1 | 5.4%
C=CCNC(=O)N[C@H]1C[C@@H](C(=O)N[C@H](Cc2c[nH]c3ccccc23)C(N)=O)N(C(=O)c2cccn2C)C1 | 21.2%
Cc1ccccc1Cn1c(CN2CCC(C(=O)NCc3ccc(Cl)cc3)CC2)cc2ccccc21 | 14.6%
CC1=C[C@@H](CNS(=O)(=O)c2ccccc2)[C@H](C(C)C)C[C@H]1CC(=O)NCc1ccc(C#N)cc1 | 4.47µM*
Cc1cccc(C(=O)N2CCc3cc(CNC(=O)c4ccnn4C)ccc32)c1 | i
COCCc1noc(-c2ccccc2OC2CN(C(=O)c3ccncc3)C2)n1 | 10µM*
CCOC(=O)c1oc2ccc(S(=O)(=O)N3CCC(c4noc(C5CC5)n4)C3)cc2c1C (configuration not stated) | i[5.79 µM]
O=C(NCc1ccc(F)cc1)c1nc(-c2cc(Cl)cc(Cl)c2)c2ccccn12 | 10µM*
COc1ccc(CNC(=O)Nc2cn(CC(C)C)c(=O)c3ccccc23)c(OC)c1 | i
CC(=O)N1Cc2ccccc2CC2(CCN(C)CC2)C1 | -20.8%[44.1 µM]
COc1cccc(CNC(=O)Cn2ccn3nc(-c4ccccc4)c(CO)c3c2=O)c1OC | i
CC(C)(C)CC(=O)N1CCC(C(NC(=O)c2ccccc2Cl)C(=O)N2CCCCC2)CC1 (configuration not stated) | -17.0%
COCCc1noc(-c2ccccc2OC2CN(S(=O)(=O)C(C)C)C2)n1 | 8.91µM*
COc1ccc(CN2C(=O)c3oc4ccc(F)cc4c(=O)c3C2c2ccc(O)cc2)cc1 (configuration not stated) | -12.4%
O=C(Nc1ccc(-c2nnc3n2CCCC3)cc1)C1CCC1 | 6.6%
O=C(CCc1conc1-c1ccccc1F)NCc1cc(F)cc(F)c1 | 16.9%
CC(C)N1C[C@@H]2C[C@H]1C(=O)N(Cc1ccc(OC(F)(F)F)cc1)c1ccccc1O2 | 11.2µM*

Screening results: PubChem BioAssay, National Center for Advancing Translational Sciences (NCATS)
